For 40 molecules, growth results are on record in PubChem BioAssay (NCI).

Compounds without any hit were thinned out: in the full panel of roughly 83,000, 20% have a hit.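 Note: values are percent growth. 100 is the growth of untreated cells, values between 100 and 0 indicate rising inhibition; between -100 and 0 indicates cell death.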 Active and inactive are the calls of the source. How the source made its calls: active means growth percent below 10; inactive means the rest.

The experiment concerns MDA-MB-468 breast. The experiment can be described thus: NCI-60 one-dose screen, 48 h (100 = growth as untreated, 0 = no growth, -100 = all killed). The following applies: 10 µM unless noted.
On to `O=C(Nc1cn[nH]c1-c1nc2ccc(CN3CCOCC3)cc2[nH]1)NC1CC1`, for which the growth is 25.5% (inactive).
Under `CC(=O)Oc1cc(OC(C)=O)c2ccccc2c1OC(C)=O` stands 72.7% (inactive); under `NC(=S)N/N=C/c1cn(-c2ccccc2)nc1-c1cc2ccccc2oc1=O`, 43.3% (inactive).
Consider `Cc1cccc2sc(/N=C(\N)C(Cl)(Cl)Cl)nc12`, for which the growth was 110% (inactive).
Under `CC(=O)c1ccc2c(c1)CCN2` stands 104% (inactive); under `COc1cccc(/C=C2\COc3ccc(O)cc3C2=O)c1OC`, 43.9% (inactive); under `CC(C)(C)OC(=O)N1CCc2c(sc3ncnc(N/N=C/c4cccc5ccccc45)c23)C1`, 5.85% (active).
As for `COc1ccc(S(=O)(=O)NCCCNc2nccc(-c3[nH]c(-c4ccccc4)nc3-c3ccc(Cl)c(O)c3)n2)cc1`, the figure is 78.3% (inactive); as for `CC1CC(C)(C)OB(OC(C)CC(C)(C)OB2OC(C)CC(C)(C)O2)O1` (stereo not given), 105% (inactive); as for `CN(C)CCOc1cccc(-c2nc3sccn3c2-c2ccnc(S(C)(=O)=O)n2)c1`, 92% (inactive).
As for `COc1ccc2c(CCCCC(c3ccccc3)c3ccccc3)c3[n+](cc2c1OC)CCc1cc2c(cc1-3)OCO2`, the figure is -75.3% (active); as for `COc1cc(/C=C2\CN(S(=O)(=O)c3ccccc3)C/C(=C\c3cc(CN4CCCCC4)c(O)c(OC)c3)C2=O)cc(CN2CCCCC2)c1O`, 53.2% (inactive); as for `CN1CCc2c(c3ccccc3c3ccccc23)C1`, 30.7% (inactive).
On to `COc1cc(-c2nc(SC(C)C)nc(Nc3ccccc3C)c2C#N)cc(OC)c1OC`, for which the growth is 111% (inactive).
Turning to `O=C(O)c1cc2ccccc2cc1Nc1ccccc1`, the growth is 102% (inactive).
Turning to `N/C(=N\OC(=O)c1ccccc1)C(Cc1ccccc1)C(=O)NOC(=O)c1ccccc1` (stereo not given), the growth is 66.1% (inactive).
As for `CN1CCN(Cc2ccc(NC(=O)c3cnc(F)c(C#Cc4cnc(N)c5ncccc45)c3)cc2C(F)(F)F)CC1`, the figure is -5.56% (active); as for `CS(=O)(=O)Nc1cccc(-c2cc(-c3ccccc3Cl)c(C#N)c(N)n2)c1`, -9.46% (active).
As for `Clc1ccc2c(NCCCn3cnc4c(N5CCCC5)nc(Cl)nc43)ccnc2c1`, the figure is 107% (inactive).
Under `CCOC(=O)Nc1ccc(-c2nc(-c3cccc(OC)c3)c(-c3ccnc(Br)c3)[nH]2)cc1` stands 25.9% (inactive); under `Cn1cc(-c2nn3cc(-c4ccccc4)nc3s2)c2ccccc21`, 71.5% (inactive).
As to `CC[C@]12C=CCN3CC[C@@]4(c5cc(NC(=O)COc6cc(O)c7c(=O)cc(-c8ccccc8)oc7c6)c(OC)cc5N(C)[C@H]4[C@@](O)(C(=O)OC)[C@@H]1OC(C)=O)[C@@H]32`, the growth was -74.6% (active).
Take `COc1ccc(NC(=O)Nc2ccc3c(ccn3C(=O)c3cccc(F)c3)c2)cc1`: the growth is 86.6% (inactive).
Under `Cc1ccc(S(=O)(=O)NC(=O)NCCSSCCNC(=O)NS(=O)(=O)c2ccc(C)cc2)cc1` stands 97.6% (inactive); under `COc1cc(/C=C/c2cc(/C=C/c3ccc(O)c(OC)c3)n(-c3ccc(Cl)cc3)c(=O)n2)ccc1O`, 76.4% (inactive); under `CC(=O)c1cc2c(cc1F)C(C)(C)CCC2(C)C`, 101% (inactive).
As for `COc1cc(/C=C2\CCC/C(=C\c3cc(CN4CCCC4)c(O)c(OC)c3)C2=O)cc(CN2CCCC2)c1O`, the figure is 67.2% (inactive); as for `CC1=CSC2=NCCN12`, 118% (inactive).
Under `COc1ccc(-c2nnc(SCc3ccc(O)c4ncccc34)n2-c2ccccc2)cc1` stands 10.3% (inactive); under `COc1ccc(-n2cc(COc3ccc4c5ccnc(C)c5n(CC(C)C)c4c3)nn2)cc1`, 35.3% (inactive).
As for `O=C(Nc1cccc(-n2ccc3c(NC(=O)c4ccccc4)ncnc32)c1)Nc1ccc(Cl)c(C(F)(F)F)c1`, the growth was -2.39% (active).
Take `CCOC(C)(c1ccc(Cl)cc1)C1CCNCC1` (stereo not given): the growth was 90.9% (inactive).
Consider `O=c1c(-c2ccc3c(c2)OCO3)coc2c(CO)c(O)ccc12`, for which the growth is -14.5% (active).
As for `O=C(Oc1cccc2ccccc12)Oc1cccc2ccccc12`, the figure is 117% (inactive); as for `CCC(C)CC(C)C(=O)c1c(O)ccn(OC)c1=O` (stereo not given), 69.4% (inactive); as for `O=C(Nc1ccc(F)cc1)c1c(NC(=O)C(F)(F)F)sc2c1CCCCC2`, -17% (active).
Under `CN(C)c1ncc(/C=C2\SC(=S)N(Cc3ccccc3Cl)C2=O)s1` stands 95.6% (inactive); under `CCCCCCCCCCCCCCCCCC1=NCCN1C(=O)OCCO`, -67.1% (active); under `O=C(Nc1ccc(CO)cc1)c1ccccc1Nc1ccnc(C(F)(F)F)c1`, 123% (inactive).
As for `COc1ccc(-c2c(N)n[nH]c2-c2cc(OC)c3c(c2)OCCO3)cc1`, the figure is 71.7% (inactive).
